The text below walks through data of PubChem BioAssay (NCI).

Compounds without any hit were thinned out: in the full panel of roughly 83,000, 20% have a hit.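 Step 1: grow cells in 96-well plates. Step 2: add test compound at a single concentration. Step 3: incubate 48 h. Step 4: record percent growth.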 The source made the active and inactive calls. Rule for the calls: active = growth percent below 10; inactive = the rest.

This experiment relates to MDA-MB-468 breast. In words: NCI-60 one-dose screen, 48 h (100 = growth as untreated, 0 = no growth, -100 = all killed). The conditions noted are these: 10 µM unless noted.
For `C/C(=N\Nc1cc(C)c2cc(C)ccc2n1)c1ccccn1`, the growth was -69% (active).
As to `CCCCCN(CCCCC)C(C)C(O)c1ccc2cc(Cl)c3ccccc3c2c1` (stereo not given), the growth is 91% (inactive).
As for `O=C1c2[nH]cc(CN[C@@H]3CCCN3)c2C(=O)c2c1c(O)c1ccccc1c2O`, the growth was -92.4% (active).
On to `COc1ccc2c3c(c(OCCCN(C)C)nc2c1)-c1ccc(Cl)cc1C3=O`, for which the growth was 43.5% (inactive).
For `Cc1ccccc1-c1cc(-c2ccc(Br)s2)[nH]c(=O)c1C#N`, the growth is 96.4% (inactive).
Consider `Cc1nn(-c2ccccc2)c2nc3c(nc12)C1=NCCN1C(c1ccc(Cl)cc1)N3` (stereo not given), for which the growth was 48.2% (inactive).
Then `O/N=C1\CCC2CCCCC2C1` (stereo not given), with 105% (inactive); and `Cc1cc(N2CCN(CCNc3ccnc4cc(Cl)ccc34)CC2)nc(N2CCOCC2)n1`, with 24.3% (inactive).
Then `CN([N-]C(=O)CC(=O)[N-]N(C)C(=S)c1ccccc1)C(=S)c1ccccc1.[Cu+2]`, with -58% (active).
As to `COc1ccc(NNS(=O)(=O)O)cc1`, the growth was 99.3% (inactive).
As for `OCCN1CCN(CCCN2c3ccccc3Sc3ccc(C(F)(F)F)cc32)CC1`, the growth was -47.1% (active).
Consider `C=C1C(=O)O[C@H]2[C@H]1CC/C(COC(=O)c1cccnc1)=C\CC[C@@]1(C)O[C@@H]21`, for which the growth is 17.6% (inactive).
As for `C=C(CO)[C@@H]1CC[C@]2(COC3CCCCO3)CC[C@]3(C)[C@H](CC[C@@H]4[C@@]5(C)C=C(C=O)C(=O)C(C)(C)[C@@H]5CC[C@]43C)[C@@H]12` (stereo not given in full), the growth is -75.4% (active).
As for `Fc1ccc(C(c2ccc(F)cc2)C(Cl)Cl)cc1`, the growth was 104% (inactive).
As for `CCCCCc1ccc(S(=O)(=O)Nc2cccc(-c3csc(NC(=O)CNCCN(C)C)n3)c2)cc1`, the growth is 82.9% (inactive).
With `O=C(Nc1ccc(OCc2nnc(-c3ccc(Cl)cc3)o2)c(F)c1)Nc1ccc(Cl)c(Cl)c1`, the growth was 43.2% (inactive).
With `COc1cc2c(cc1OC)C(Sc1ccc(SC)cc1)c1c(nc(N)c(C#N)c1N)O2` (stereo not given), the growth is -47.1% (active).
With `N#CC(I)CS(=O)(=O)c1ccccc1` (stereo not given) the figure was 25% (inactive).
With `Cc1ccc2nc(NC(=O)CSC(=S)N3CCN(C)CC3)sc2c1`, the growth was 116% (inactive).
Take `CC(=O)c1nc2ccccc2n1CCN1CCN(C)CC1`: the growth was -20.2% (active).
Consider `COc1cc2nc(N3CCCC3)nc(NCC3CCCCC3)c2cc1OC`, for which the growth was -41.2% (active).
Regarding `O=C1/C(=C\c2cn(CC(O)CN3CCCCC3)c3ccccc23)c2ccccc2N1c1c(Cl)cccc1Cl` (stereo not given), the growth is -93.3% (active).
`CCc1ccc(C2=C/C(=C/c3ccccc3)C(=O)N2CCc2ccc(S(N)(=O)=O)cc2)cc1`: the growth is 109% (inactive).
As to `COc1cccc(Nc2ncnc3cc(NC(=O)CCl)ccc23)c1`, the growth was -56% (active).
As to `C[N+](C)=c1ccc2nc3c(cc(Nc4ccccc4)c4ccccc43)oc-2c1`, the growth was -14.8% (active).
With `COc1cc(/C=C2/C=C(c3ccccc3)N(CCc3ccc(S(N)(=O)=O)cc3)C2=O)cc(OC)c1OC` the figure was 94.7% (inactive); with `NS(=O)(=O)c1ccc(N/C=C/C(=O)c2cc3ccccc3oc2=O)cc1`, 90.4% (inactive); with `Clc1ccc(N2N=C(c3cccc(Nc4ccncc4)c3)CC2c2ccccc2)cc1` (stereo not given), 74.1% (inactive).
In the case of `CC(=O)OCCCCCNc1ccccc1`, the growth was 125% (inactive).
`C=CC[P+](c1ccccc1)(c1ccccc1)c1ccccc1`: the growth was 10.9% (inactive).
In the case of `Nc1ccc(-n2c(=O)oc3ccc(Cl)cc3c2=O)c(Cl)c1`, the growth was -6.87% (active).
With `Cc1cn(-c2cc(NC(=O)c3cccc(C#Cc4cccc5[nH]nc(N)c45)c3)cc(C(F)(F)F)c2)cn1` the figure was 67.7% (inactive); with `COc1ccc(N2C(=O)/C(=C/C(Cl)=C/c3ccc([N+](=O)[O-])cc3)SC2=S)cc1`, -11.8% (active); with `O=c1[nH]c2cc(Cl)c(Cl)cc2o1`, 111% (inactive).
With `COc1ccc(-c2ccc(-c3ccc(C(=N)N)nc3)s2)cc1Cl`, the growth was -51.8% (active).
With `CCOC(=O)C(=CNc1cnc(Nc2ccc(N3CCOCC3)cc2)nc1Oc1ccc(OC)cc1)C(=O)OCC` the figure was 61.5% (inactive).
`CCOC(=S)Sc1ccc([N+](=O)[O-])cc1[N+](=O)[O-]`: the growth was 52.7% (inactive).
Consider `Cc1cc(=O)[nH]c2c(C#N)cnn12`, for which the growth is 106% (inactive).
With `FC(F)(F)c1ccc(-c2cnc(Cl)nc2NC2CCCCCC2)cc1` the figure was -4.8% (active); with `O=C1c2cc3c(cc2-c2c1c1ccc(Cl)cc1c(=O)n2CCCNCCO)OCO3`, -91.6% (active).
